Results published in ChEMBL document CHEMBL3988442, “University of Dundee, Small-Polar-MMV Screening Library” (2021).
For some of these results: Entries with a potency or affinity are not part of this list.

Experiments:
Set-up in all cases: scale not given: direction of the effect not stated beside the values
[1] = target: Protein translocase subunit SecA (Escherichia coli (strain K12)) (UniProt P10408); test: Assay to Identify E. coli SecA ATPase Inhibitors; type: functional; settings: 30 µM
[2] = target: T1, Ubiquitin-activating enzyme e1, putative (Leishmania donovani (strain BPK282A1)) (UniProt E9BSI1); test: Leishmania donovani Ubiquitin Activating Enzyme (LdE1); type: functional; settings: 30 µM
T1 sequence (whole entry): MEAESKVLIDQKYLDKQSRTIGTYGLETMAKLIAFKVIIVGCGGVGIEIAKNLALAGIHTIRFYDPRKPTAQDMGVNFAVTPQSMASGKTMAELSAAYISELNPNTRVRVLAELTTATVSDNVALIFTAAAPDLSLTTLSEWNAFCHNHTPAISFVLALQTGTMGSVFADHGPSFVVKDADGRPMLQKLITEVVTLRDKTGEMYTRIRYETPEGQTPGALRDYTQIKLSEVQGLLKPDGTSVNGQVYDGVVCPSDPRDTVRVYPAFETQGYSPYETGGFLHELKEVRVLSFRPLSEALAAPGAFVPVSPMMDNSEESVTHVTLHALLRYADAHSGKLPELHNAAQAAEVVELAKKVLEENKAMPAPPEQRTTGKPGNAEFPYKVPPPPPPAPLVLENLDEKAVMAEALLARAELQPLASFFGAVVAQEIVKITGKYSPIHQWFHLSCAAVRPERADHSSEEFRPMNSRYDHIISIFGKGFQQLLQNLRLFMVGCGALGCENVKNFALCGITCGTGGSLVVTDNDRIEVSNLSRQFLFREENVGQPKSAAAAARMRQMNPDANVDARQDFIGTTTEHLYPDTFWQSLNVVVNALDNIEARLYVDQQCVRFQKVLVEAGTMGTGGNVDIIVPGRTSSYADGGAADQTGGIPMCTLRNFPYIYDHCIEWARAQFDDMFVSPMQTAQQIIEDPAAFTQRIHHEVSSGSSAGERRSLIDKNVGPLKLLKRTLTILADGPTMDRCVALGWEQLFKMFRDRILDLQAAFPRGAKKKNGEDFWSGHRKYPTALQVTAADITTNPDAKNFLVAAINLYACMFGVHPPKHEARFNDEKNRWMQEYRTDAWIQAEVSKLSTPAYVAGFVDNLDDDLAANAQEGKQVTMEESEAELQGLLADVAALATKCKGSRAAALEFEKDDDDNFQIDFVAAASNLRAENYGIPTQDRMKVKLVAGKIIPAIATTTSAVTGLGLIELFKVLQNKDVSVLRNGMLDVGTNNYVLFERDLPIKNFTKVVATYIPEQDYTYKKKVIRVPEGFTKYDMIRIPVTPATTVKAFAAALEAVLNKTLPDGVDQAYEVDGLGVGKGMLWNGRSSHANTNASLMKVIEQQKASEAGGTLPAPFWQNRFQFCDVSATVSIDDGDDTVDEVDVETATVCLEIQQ

[3] = target: AMP-activated protein kinase, AMPK (Homo sapiens) (UniProt P54646+O43741+P54619+Q9UGJ0+Q9Y478+Q13131+Q9UGI9); test: AMP-dependent Kinase enzyme assay. An in vitro enzyme assay that detects ADP turnover that is directly proportional to AMPK activity. This uses naive AMPK that is activated during the assay with MK-8722; type: functional; settings: 30 µM
[4] = target: Sialic acid-binding Ig-like lectin 9 (Homo sapiens) (UniProt Q9Y336); test: Hs-Siglec9 ALPHAscreen SOP 20170721; settings: 10 µM
Trypanosoma cruzi = test: Trypanosoma cruzi phosphomannomutase and mannose-1-phosphate guanylyltransferase assay; type: functional; settings: 10 µM
[5] = target: T2, Arginase-2, mitochondrial (Homo sapiens) (UniProt P78540); test: in vitro enzyme assay to detect the production of urea directly proportional to the activity of Arginase II; type: functional; settings: 33.3 µM; note: in the data most compounds retested in dose-response had high values
T2 sequence (whole entry): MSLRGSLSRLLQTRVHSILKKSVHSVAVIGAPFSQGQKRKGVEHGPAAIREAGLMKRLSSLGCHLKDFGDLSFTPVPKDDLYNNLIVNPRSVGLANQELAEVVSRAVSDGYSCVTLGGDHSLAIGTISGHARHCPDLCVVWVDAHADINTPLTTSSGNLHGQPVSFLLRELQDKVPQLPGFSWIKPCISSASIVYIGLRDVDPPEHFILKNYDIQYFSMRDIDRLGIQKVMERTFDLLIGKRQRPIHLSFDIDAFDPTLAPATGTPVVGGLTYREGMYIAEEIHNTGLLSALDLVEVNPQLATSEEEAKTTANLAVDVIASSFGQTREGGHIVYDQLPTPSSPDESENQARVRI

[6] = target: T3, Proteasome subunit beta (Trypanosoma cruzi) (UniProt O96673); test: Trypanosoma cruzi proteasome chymotrypsin-like activity (TcProtChymo) assay.; note: in the data most compounds retested in dose-response had high values; type: functional; settings: 9.37 µM
T3 sequence (whole entry): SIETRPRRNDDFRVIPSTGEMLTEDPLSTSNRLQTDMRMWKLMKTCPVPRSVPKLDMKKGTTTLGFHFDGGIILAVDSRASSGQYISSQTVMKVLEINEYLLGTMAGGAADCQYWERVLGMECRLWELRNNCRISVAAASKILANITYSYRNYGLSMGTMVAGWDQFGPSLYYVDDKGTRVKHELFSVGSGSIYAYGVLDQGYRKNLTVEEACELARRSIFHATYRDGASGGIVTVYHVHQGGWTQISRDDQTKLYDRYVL

Homo sapiens = organism: Homo sapiens; test: To identify inhibition of the IFN signalling (Jak-Stat) pathway via expression of an eGFP reporter gene under the control of an IFN-stimulated response element (ISRE) containing MxA promoter.; type: functional; settings: 30 µM
[7] = target: T4, Tyrosyl-tRNA synthetase, putative (Trypanosoma cruzi (strain CL Brener)) (UniProt Q4DSP6); test: Trypanosoma cruzi tyrosyl tRNA synthetase (TcYRS) _High Tyrosine SOP; type: functional; settings: 30 µM; note: in the data most compounds retested in dose-response had high values
T4 sequence (whole entry): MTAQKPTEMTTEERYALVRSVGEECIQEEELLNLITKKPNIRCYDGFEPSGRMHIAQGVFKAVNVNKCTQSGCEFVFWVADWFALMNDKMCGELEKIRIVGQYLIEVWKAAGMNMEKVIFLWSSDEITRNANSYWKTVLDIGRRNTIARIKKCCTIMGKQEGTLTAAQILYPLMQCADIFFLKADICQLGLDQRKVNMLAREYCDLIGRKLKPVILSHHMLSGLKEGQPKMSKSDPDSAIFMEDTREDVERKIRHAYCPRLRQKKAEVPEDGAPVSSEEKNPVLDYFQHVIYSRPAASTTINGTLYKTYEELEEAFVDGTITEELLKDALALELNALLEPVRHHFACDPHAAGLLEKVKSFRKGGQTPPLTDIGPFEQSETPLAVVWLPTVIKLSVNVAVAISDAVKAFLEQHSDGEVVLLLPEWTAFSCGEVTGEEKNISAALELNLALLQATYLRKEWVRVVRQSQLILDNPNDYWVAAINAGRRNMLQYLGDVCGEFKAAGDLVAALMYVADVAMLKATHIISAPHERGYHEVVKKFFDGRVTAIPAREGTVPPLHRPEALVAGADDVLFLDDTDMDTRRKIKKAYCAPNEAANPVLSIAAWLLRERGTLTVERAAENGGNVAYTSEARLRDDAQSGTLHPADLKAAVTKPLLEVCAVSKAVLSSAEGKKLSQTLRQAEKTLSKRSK

[8] = target: T4, Tyrosyl-tRNA synthetase, putative (Trypanosoma cruzi (strain CL Brener)); test: Trypanosoma cruzi tyrosyl tRNA synthetase (TcYRS) SOP; type: functional; settings: 30 µM
[9] = target: Chromo domain-containing protein 1 (Saccharomyces cerevisiae (strain ATCC 204508 / S288c) (Baker's yeast)) (UniProt P32657); test: ScCHD-1 Enzyme Inhibition Assay; type: functional; settings: 30 µM; note: in the data most compounds retested in dose-response had high values
Chromo domain-containing protein 1 (Saccharomyces cerevisiae (strain ATCC 204508 / S288c) (Baker's yeast)), sequence (P32657 whole entry, the tested form may be a part): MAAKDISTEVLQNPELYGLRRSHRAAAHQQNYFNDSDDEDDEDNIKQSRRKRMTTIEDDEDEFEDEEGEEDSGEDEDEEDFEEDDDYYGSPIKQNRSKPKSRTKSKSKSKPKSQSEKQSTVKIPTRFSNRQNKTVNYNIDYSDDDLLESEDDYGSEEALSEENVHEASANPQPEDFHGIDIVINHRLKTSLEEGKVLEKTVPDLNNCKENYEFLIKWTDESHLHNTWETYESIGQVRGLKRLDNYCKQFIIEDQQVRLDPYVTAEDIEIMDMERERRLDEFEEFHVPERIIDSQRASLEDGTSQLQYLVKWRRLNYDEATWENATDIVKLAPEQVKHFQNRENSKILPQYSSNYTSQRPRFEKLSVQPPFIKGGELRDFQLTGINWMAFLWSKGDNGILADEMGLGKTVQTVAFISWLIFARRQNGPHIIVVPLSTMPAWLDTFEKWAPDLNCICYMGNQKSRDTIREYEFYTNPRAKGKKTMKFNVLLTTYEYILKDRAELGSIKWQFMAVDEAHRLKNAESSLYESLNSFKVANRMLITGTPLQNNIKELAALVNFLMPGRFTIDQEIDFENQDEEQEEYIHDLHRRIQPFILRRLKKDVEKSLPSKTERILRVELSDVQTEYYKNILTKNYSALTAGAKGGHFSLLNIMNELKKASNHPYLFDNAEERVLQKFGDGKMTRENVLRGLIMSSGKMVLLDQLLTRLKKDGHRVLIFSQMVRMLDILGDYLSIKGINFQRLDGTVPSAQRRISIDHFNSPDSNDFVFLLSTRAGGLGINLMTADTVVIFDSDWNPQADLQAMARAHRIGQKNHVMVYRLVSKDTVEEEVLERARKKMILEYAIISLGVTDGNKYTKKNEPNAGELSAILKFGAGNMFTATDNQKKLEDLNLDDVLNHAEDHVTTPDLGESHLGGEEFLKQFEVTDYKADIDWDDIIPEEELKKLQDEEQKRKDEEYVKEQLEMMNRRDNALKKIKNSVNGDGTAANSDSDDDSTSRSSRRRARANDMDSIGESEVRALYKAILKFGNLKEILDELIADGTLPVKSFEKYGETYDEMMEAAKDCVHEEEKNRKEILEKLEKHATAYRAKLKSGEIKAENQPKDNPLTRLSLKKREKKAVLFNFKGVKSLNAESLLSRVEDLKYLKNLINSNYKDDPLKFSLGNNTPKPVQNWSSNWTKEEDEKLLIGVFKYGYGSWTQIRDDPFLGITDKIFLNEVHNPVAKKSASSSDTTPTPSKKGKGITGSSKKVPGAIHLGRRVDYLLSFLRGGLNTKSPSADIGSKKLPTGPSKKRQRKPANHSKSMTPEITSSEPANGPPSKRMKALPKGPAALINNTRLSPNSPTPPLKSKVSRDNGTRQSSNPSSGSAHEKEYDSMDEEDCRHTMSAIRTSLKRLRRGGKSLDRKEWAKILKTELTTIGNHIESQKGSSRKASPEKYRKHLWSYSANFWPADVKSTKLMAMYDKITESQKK

Protein translocase subunit SecA (Escherichia coli (strain K12)), sequence (P10408 whole entry): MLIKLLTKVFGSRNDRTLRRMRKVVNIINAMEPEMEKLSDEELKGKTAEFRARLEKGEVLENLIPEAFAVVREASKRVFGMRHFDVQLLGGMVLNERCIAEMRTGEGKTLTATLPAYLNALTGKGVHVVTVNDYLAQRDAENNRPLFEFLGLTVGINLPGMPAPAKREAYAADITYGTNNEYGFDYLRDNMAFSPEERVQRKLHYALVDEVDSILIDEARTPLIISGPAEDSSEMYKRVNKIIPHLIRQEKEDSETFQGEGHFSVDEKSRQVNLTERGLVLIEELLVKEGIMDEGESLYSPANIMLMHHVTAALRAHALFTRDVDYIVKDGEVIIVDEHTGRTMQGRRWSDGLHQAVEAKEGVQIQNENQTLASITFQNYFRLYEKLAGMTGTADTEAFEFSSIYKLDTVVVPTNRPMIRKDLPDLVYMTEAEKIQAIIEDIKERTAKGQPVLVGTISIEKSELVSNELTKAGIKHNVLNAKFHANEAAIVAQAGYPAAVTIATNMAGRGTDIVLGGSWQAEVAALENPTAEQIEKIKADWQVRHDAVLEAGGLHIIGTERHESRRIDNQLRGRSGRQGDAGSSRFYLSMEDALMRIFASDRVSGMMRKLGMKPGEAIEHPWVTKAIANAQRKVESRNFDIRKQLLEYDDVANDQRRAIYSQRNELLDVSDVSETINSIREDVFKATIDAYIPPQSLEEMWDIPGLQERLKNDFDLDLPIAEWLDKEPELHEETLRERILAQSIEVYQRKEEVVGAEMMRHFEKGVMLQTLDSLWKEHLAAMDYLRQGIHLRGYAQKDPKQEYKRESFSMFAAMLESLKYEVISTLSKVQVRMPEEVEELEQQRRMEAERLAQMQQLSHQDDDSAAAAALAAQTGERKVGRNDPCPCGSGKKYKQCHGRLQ
Sialic acid-binding Ig-like lectin 9 (Homo sapiens), sequence (Q9Y336 whole entry): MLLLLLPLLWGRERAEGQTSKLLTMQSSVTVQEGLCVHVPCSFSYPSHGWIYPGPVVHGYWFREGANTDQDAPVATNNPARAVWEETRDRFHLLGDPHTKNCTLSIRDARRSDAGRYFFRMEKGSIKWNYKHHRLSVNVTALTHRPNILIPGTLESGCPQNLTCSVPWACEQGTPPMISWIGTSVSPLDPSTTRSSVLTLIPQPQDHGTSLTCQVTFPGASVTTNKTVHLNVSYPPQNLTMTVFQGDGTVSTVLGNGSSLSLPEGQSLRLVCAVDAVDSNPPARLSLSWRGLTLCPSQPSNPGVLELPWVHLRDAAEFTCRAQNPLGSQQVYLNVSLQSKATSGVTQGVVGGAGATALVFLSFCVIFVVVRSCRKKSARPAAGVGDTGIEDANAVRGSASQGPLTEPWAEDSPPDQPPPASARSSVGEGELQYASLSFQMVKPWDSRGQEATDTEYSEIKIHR

| SMILES | Percent Effect [1] | Percent Effect [2] | Percent Effect [3] | Percent Effect [4] | Percent Effect (Trypanosoma cruzi) | Percent Effect [5] | Percent Effect [6] | Percent Effect (Homo sapiens) | Percent Effect [7] | Percent Effect [8] | Percent Effect [9] |
| --- | --- | --- | --- | --- | --- | --- | --- | --- | --- | --- | --- |
| CCN(CC)C1CCN(C(=O)NCc2c(C)noc2C)CC1 | -3.56% | 5.48% | -3.43% | 2.27% | 0.198% | -3.59% | 10.9% | -3.14% | 7.29% | 13.6% | -1.04% |
| CN(C)S(=O)(=O)N1CCC2(CCCN(Cc3ccc(F)cc3)C2=O)C1 (stereo not given) | -4.94% | 8.22% | -3.06% | 5.14% | 5.16% | 2.4% | 5.22% | 4% | 5.21% | -1.24% | -6.71% |
| CSCC[C@H](N)C(=O)NCc1cc2n(n1)CCCN(C1CCCCC1)C2 | -0.291% | 12.5% | -5.04% | 5.09% | 4.37% | 36.2% | 13.7% | 2.41% | 4.21% | 12.8% | -3.52% |
| Cc1nccc(CNC(=O)NCCOc2ccc(F)c(F)c2)n1 | -4.87% | 0% | -0.557% | 27.5% | 4.25% | -1.43% | 14.8% | 8.46% | 4.76% | 9.76% | -9.47% |
| CC1CCN(Cc2cnc(S(=O)(=O)CC3CC3)n2CC2CCCO2)CC1 (stereo not given) | -4.08% | -4.17% | 9.77% | 0.164% | -3.21% | -2.65% | 0.877% | 4.06% | -1.05% | -7.69% | 5.99% |
| CC(C)CCN1CC2(CCCN(C(=O)c3cscn3)C2)CCC1=O (stereo not given) | -3.18% | 7.79% | 1.5% | 11.5% | 4.82% | -66.2% | 8.98% | -4.77% | 5.38% | 13.6% | -0.298% |
| CNc1cc(CNC(=O)c2ccccn2)nc(-c2ccncc2)n1 | -1.08% | 17.6% | 3.35% | -3.17% | 2.37% | 0.696% | 14.7% | 2.78% | 2.15% | 24.7% | -15.3% |
| Cc1cc(C[C@@H]2COC[C@@H]2NC(=O)CN2CCCC2)on1 | -4.18% | 2.74% | 1.08% | -9.23% | 1.96% | -1.82% | -4.61% | 18.8% | 5.38% | 10% | -4.15% |
| Cc1cc2n(n1)CC(CNC1CCN(Cc3ccccc3C)CC1)CN2 (stereo not given) | -8.28% | 0% | -15.1% | 13.7% | 0.684% | -2.73% | 2.49% | 16.5% | 4.3% | 3.7% | -2.06% |
| Cc1nc2ccccc2nc1CN1CCCC1Cn1cncn1 (stereo not given) | -0.371% | 20.8% | -4.59% | -7.28% | 3.23% | 1.9% | 19.5% | 13.1% | 16.2% | 21.2% | -23.2% |
| N#Cc1ccccc1OCCN1CCCCC1Cn1cncn1 (stereo not given) | -2.06% | 5.41% | -28.6% | 8.52% | 5.94% | -5.61% | 3.78% | -11.9% | 12.3% | 16.1% | -11.1% |
| CC1CN(C)c2ccccc2CN1C(=O)c1ccncc1 (stereo not given) | -2.73% | 13.7% | 4.78% | 21.6% | 3.53% | 32.3% | 8.87% | 1.93% | 2.15% | 5% | -3% |
| CC(C)n1cc(S(=O)(=O)N2CCCCC2)cn1 | -5.5% | 14.7% | -5.08% | 14.1% | 0.393% | -2.29% | 15.7% | 2.73% | 6.35% | 15.4% | -8.47% |
| CCCc1nc(CN2CCN(CC(O)c3ccccc3)CC2)no1 (stereo not given) | -2.75% | 11.4% | -0.305% | 1.98% | -1.54% | 4.09% | 8.23% | 7.59% | 5.21% | -2.53% | -26.1% |
| CN(C)C(CNS(=O)(=O)c1ccc(F)cc1F)c1cccn1C (stereo not given) | -6.84% | 8.22% | 2.21% | -1% | -4.9% | 2.73% | 10.8% | 13.6% | 4.3% | 12.5% | -4.19% |
| CCS(=O)(=O)c1ccc(N2CCC(NC(=O)c3cnn(C)c3)CC2)cc1 | -5.94% | 2.67% | -5.84% | 34.3% | 10.2% | -2.08% | 16.2% | 21.8% | 1.64% | 13.6% | -5.47% |
| COCc1nn(C(C)C)c2c1CCN(Cc1ccc(C)s1)C2 | -2.06% | 2.74% | -1.91% | -1.63% | 0.198% | 5.99% | 7.62% | 1.17% | 2.08% | 3.7% | -2.29% |
| CCC1CN(Cc2ccccc2)CCN1Cc1nnc(C2CCC2)o1 (stereo not given) | -1.22% | 2.74% | -2.21% | 8.69% | 6.07% | 5.91% | 1.95% | -3.45% | 1.07% | 5% | -0.293% |
| CC(NC(=O)NCCCN(C)S(C)(=O)=O)c1cccc(Cl)c1 (stereo not given) | 1.78% | 6.33% | 0.875% | -4.21% | -2.97% | 0.215% | 11.8% | 13.8% | 9.38% | 7.59% | 0.197% |
| Cc1cnn(C2CCCN(C(=O)C3=NN(C)C(=O)CC3)C2)c1 (stereo not given) | -6.81% | 21.6% | -15.8% | 11.8% | 8.4% | 3.21% | 15.7% | 2.98% | 8.37% | 13.6% | -12.6% |
